# PubChem BioAssay AID686979 (National Center for Advancing Translational Sciences (NCATS), 2013)
# Where “and” joins values, the source holds several entries; their conditions need not be identical. Equal entries are not always repeated. Out of some 420,000 compounds screened, about 50,000 (12%) were called active. Entries that show only a call come without a potency. Roughly 26% stayed inconclusive and do not appear here. Calls come from the whole dose curve; as a rule, active = well fitted inhibition curve with a large enough effect; inconclusive = small, poorly fitted or top-dose-only effect; inactive = flat fitted curve, though single readings scatter. For the sample, actives were picked, then their nearest neighbours and some compounds at random.
# Test: qHTS for Inhibitors of human tyrosyl-DNA phosphodiesterase 1 (TDP1): qHTS in cells in presence of CPT; note: nearly all actives have a fitted effect of over 55% in size
# Details: chicken DT40 Tdp1-/-;hTDP1 cells + 20 nM CPT, ATP luminescence, 48 h; series mostly up to 46.2 µM
# Outline: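 Chicken DT40 Tdp1-/- cells complemented with human TDP1, 400 cells/well, exposed to compounds plus 20 nM camptothecin for at least 48 h at 37 C; viability read as ATP content by CellTiter-Glo luminescence.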
# Potency is the fitted concentration of half-maximal effect.
row,SMILES,Potency
1,COc1ccc(C(=O)NNc2cc(C)nc(NNC(=O)c3ccc(OC)cc3)n2)cc1,inactive
2,CCC(C)Sc1nc2c(cnn2-c2ccc(F)cc2)c(=O)[nH]1 (stereo not drawn),inactive
3,COc1ccccc1/C=C/C=N/NC(=O)CN1CCN(Cc2ccccc2)CC1,inactive
4,CCOc1ccc(N(CC)C(=O)c2cc3c(=O)oc4ccccc4c3s2)cc1,inactive
5,Cc1ccc(NC(=O)COc2ccc(/C=N\NC(=O)c3cccnc3)cc2)cc1C,inactive
6,O=C(O)C1=C/C(=C/C=[N+]2c3cc(O)c(O[C@H]4OC(CO)[C@@H](O)[C@@H](O)[C@@H]4O)cc3C[C@@H]2C(=O)[O-])C[C@H](C(=O)O)N1 (stereo partly drawn),inactive
7,Cc1sc(C2C(C#N)=C(N)N(c3cccc(Cl)c3)C3=C2C(=O)CCC3)cc1CN1CCOCC1 (stereo not drawn),inactive
8,CC(C)(C)C(=O)Nc1ccc(C(=O)N/N=C/c2ccccc2OC(=O)c2ccc(Cl)cc2Cl)cc1,14.6 µM (active)
9,CCC1OC(C2CC2)CC2=C1C(=O)OC(C)(C)O2 (stereo not drawn),inactive
10,Cc1ccc2nc(COc3cccc(NC(=O)c4ccccc4Cl)c3)cc(=O)n2c1,inactive
11,CC(=O)Oc1ccc(N(C(C)=O)S(=O)(=O)c2ccc3ccccc3c2)cc1Br,inactive
12,Cc1ccc(S(=O)(=O)N2CCC(C(=O)NCC3CCCO3)CC2)cc1 (stereo not drawn),inactive
13,COc1ccc(C(=O)Nc2cccnc2)cc1C(=O)Nc1cccnc1,inactive
14,Oc1ccc(-c2nnc(Nc3ccccc3)c3ccccc23)cc1,inactive
15,CCOc1ccccc1N(CC)C(=O)Nc1cn(C)c(=O)c2ccccc12,inactive
16,Cc1ccc(C(=O)c2ccc(N3CCN(C)CC3)c([N+](=O)[O-])c2)cc1,18.4 µM (active)
17,Cc1ccc(OCC(=O)Nc2ccc(OCc3cc(=O)n4c(C)csc4n3)cc2)cc1C,inactive
18,Cc1onc(C(=O)NN)c1-c1csc(COc2ccccc2)n1,inactive
19,CC(C)CCC(=O)Nc1cc(S(=O)(=O)N2CCOCC2)ccc1N1CCCC1,inactive
20,Brc1ccc(-c2noc(-c3ccccc3)n2)o1,inactive
21,CC(C)C(=O)Nc1c2c(nn1-c1ccccc1)CSC2,inactive
22,CCOC(=O)N1CCN(S(=O)(=O)N2CCCC(C(=O)NCCCN3CCC(C)CC3)C2)CC1 (stereo not drawn),inactive
23,Cc1ccccc1-n1cc(CNC(=O)C2CCC(=O)N(C3CC3)C2)cn1 (stereo not drawn),inactive
24,COc1ccc(N2CCN(C(=O)C3CCN(C(=O)c4ccccc4Cl)CC3)CC2)cc1,inactive
25,COC(=O)C1=C(C)NC(=O)CC1c1ccccc1OC (stereo not drawn),inactive

row,SMILES,Potency
1,CCCC(=O)N1CCN(c2nc3c(OC)ccc(C)c3s2)CC1,inactive
2,O=C(CN(C(=O)c1csnn1)c1ccc(Br)cc1)NC1CCCC1,inactive
3,CCCCN1C(=S)NC[C@@H]1C(C)CC (stereo partly drawn),inactive
4,COc1cc(/C(=C/c2ccccc2)c2ccccc2)c2c(c1)oc1ccccc12,inactive
5,COc1ccccc1-c1nc(NCCNC(C)=O)c2ccccc2n1,inactive
6,COC(=O)C1(CCSC)NC(c2ccc(OC)cc2OC)C2C(=O)N(c3cccc(C(C)=O)c3)C(=O)C21 (stereo not drawn),inactive
7,Cn1c2ccccc2c(=O)c2c(O)cccc21,inactive
8,CCOC(=O)c1cc(-c2ccccc2)n(-c2cccc(C(=O)Nc3cc(OC)cc(OC)c3)c2)c1C,inactive
9,Cc1cc(C)cc(NC(=O)CSc2nc3nccnc3c(=O)n2CCc2c[nH]c3ccccc23)c1,14.6 µM (active)
10,C=CCNC(=S)NNc1ncnc2sc3c(c12)CC(C)(C)OC3,4.61 µM (active)
11,COc1ccc(N2CCN(C3=NS(=O)(=O)C(c4cccc(Br)c4)=C3C)CC2)cc1,inactive
12,COC(=O)C1(C)NC(c2ccccc2OC)C2C(=O)N(c3ccccc3)C(=O)C21 (stereo not drawn),inactive
13,C[n+]1cc(-c2ccccc2)oc1-c1ccccc1,inactive
14,COc1ccc(CCC(=O)NCCc2csc(-c3ccc(Cl)cc3)n2)cc1,23.1 µM (active)
15,CCSc1nc(O)c(C(c2cccc(OC)c2)c2c(O)nc(SCC)[nH]c2=O)c(=O)[nH]1,inactive
16,COc1cccc(/C=N/Nc2ccc(Cl)nn2)c1,inactive
17,CC(=O)N[C@@H](C)C(=O)N1CCC(n2nccc2NC(=O)CCCc2ccccc2)CC1,inactive
18,Cc1nn(CC(=O)NCC2CCCO2)c(=O)c2cc3ccccc3n12 (stereo not drawn),inactive
19,Cc1ccc(S(=O)(=O)Oc2ccc(/C=N/NC(=O)c3c(Cl)cnn3C)cc2)cc1,inactive
20,CC1CCN(C(=O)C2CCN(S(=O)(=O)N3CCC4(CC3)OCCO4)CC2)CC1,inactive
21,CN(Cc1cc2cc(F)ccc2[nH]1)Cc1nc(-c2cnccn2)no1,inactive
22,CCc1nc2ccc(C(=O)Nc3cc(-c4ccccc4)ccc3OC)cn2c1N(CC)CC(=O)N(C)C,14.6 µM (active)
23,CCCc1cc(=O)oc2c(C)c(OCC(=O)Nc3ccccn3)ccc12,inactive
24,CC1=NNC(=O)C1Cc1c(Cl)cccc1Cl (stereo not drawn),inactive
25,COCCCNC(=O)CSc1nc2ccc(N3CCOCC3)cc2c(=O)n1CCc1ccccc1,16.4 µM (active)

row,SMILES,Potency
1,O=C(CCc1nc(CN2CCN(S(=O)(=O)c3ccc(F)cc3)CC2)no1)N1CCCCC1,inactive
2,Cc1cc(C)cc(NC(=O)c2cccc(NC(=O)C3C4CC5OC(=O)C3C5C4)c2)c1 (stereo not drawn),inactive
3,Cc1ccc(NC(=O)c2csc3c2CCCC3)cc1,inactive
4,COC1=CC(=O)OC(c2ccc(OC)cc2)C1 (stereo not drawn),inactive
5,CCOC(=O)c1sc(NC(=O)CSc2nnc(-c3ccco3)o2)c(C(=O)OCC)c1C,inactive
6,COc1cc(C(=O)OCC(=O)NC23CC4CC(CC(C4)C2)C3)cc(OC)c1OC,29.1 µM (active)
7,CCOC(=O)NN1C(=O)c2ccccc2NC1c1ccccc1O (stereo not drawn),16.4 µM (active)
8,O=C(NCc1ccccc1)C1c2ccccc2OCC(=O)N1CCCN1CCOCC1 (stereo not drawn),inactive
9,O=[N+]([O-])c1ccc(S(=O)(=O)Nc2cccc(-c3ccc(N4CCCC4)nn3)c2)cc1,inactive
10,CC(=O)c1c(C)[nH]c(C(=O)N2CCN(S(=O)(=O)c3ccc(F)c(F)c3)CC2)c1C,0.231 µM (active)
11,COc1ccc(CCNC(=O)C(=O)NCC2OCCN2S(=O)(=O)c2cccs2)cc1OC (stereo not drawn),inactive
12,O=C(Oc1ccc(Br)cc1)c1cccnc1,inactive
13,CCc1ccc(-n2c(SCc3cc(=O)n4cc(Br)ccc4n3)nc3[nH]ncc3c2=O)cc1,23.1 µM (active)
14,CCn1cc(CCC(=O)NCc2ccc(F)cc2)c2ccccc21,16.4 µM (active)
15,O=C(Nc1ccc(S(=O)(=O)N2CCCCC2)cc1)C1CC(=O)N(c2ccc(F)cc2)C1 (stereo not drawn),inactive
16,COC(=O)c1ccc(NC(=O)c2cc(S(=O)(=O)N3CCC(C)CC3)cn2C)cc1,inactive
17,COc1ccc(CNC(=O)c2ccc3c(c2)nc2n3CCOC2)c(OC)c1,inactive
18,Cc1nc(C)c(-c2nnc(-c3cccc(S(=O)(=O)N(C)C)c3)o2)cc1C(=O)NN,inactive
19,COc1cccc(CNS(=O)(=O)c2ccc3c(c2)CC(C)N3C(=O)C2CCC2)c1 (stereo not drawn),5.8 µM (active) and 7.31 µM (active)
20,COC(=O)CC1Oc2ccccc2-n2cc(-c3ccccc3)nc21 (stereo not drawn),14.6 µM (active)
21,N#Cc1c(-c2ccccc2)nc(SCc2ccc([N+](=O)[O-])cc2)[nH]c1=O,inactive
22,C/C(N)=C(/C#N)C(=O)COC(=O)C1=NN(c2ccccc2)C(=O)CC1,inactive
23,COc1ccc(S(=O)(=O)N2C[C@H]3CON(C)[C@H]3C[C@H]2c2cccc(Br)c2)cc1,inactive
24,Cc1c(NC(=O)c2cccnc2)c(=O)n(-c2ccccc2)n1C,inactive
25,Cn1cccc1-c1nc2ccccc2n1C,inactive

row,SMILES,Potency
1,NC(=O)c1oc2ccccc2c1NC(=O)Cc1ccccc1,inactive
2,CCN(C[C@H]1N[C@@](CC)(C(=O)OC)[C@H]2C(=O)N(C)C(=O)[C@@H]12)C(=O)Nc1ccc(F)cc1,inactive
3,CCN(CC)c1ccc(NC(=O)CN2CCN(c3ccccn3)CC2)cc1,inactive
4,COc1ccc(C(=O)NC2CCN(C(=S)NCCc3ccccc3)CC2)cc1,inactive
5,CN[C@@H]1[C@H](O[C@H]2[C@H](O[C@H]3[C@H](O)[C@@H](O)[C@H](N=C(N)N)[C@@H](O)[C@@H]3N=C(N)N)O[C@@H](C)[C@]2(O)CO)O[C@@H](CO)[C@H](O)[C@H]1O,inactive
6,COc1cccc(/C=C/C(=O)OCC(=O)N2CCCc3ccccc32)c1,inactive
7,O=C(COc1ccccc1)NCc1ccc2c(c1)CCN2C(=O)c1ccc(F)cc1,16.4 µM (active)
8,CCOC(=O)Nc1ccccc1N1C(=O)c2ccccc2C1=O,inactive
9,CC(NC(=O)c1cc(=O)[nH]c2ccccc12)c1ccc(F)cc1F (stereo not drawn),inactive
10,COc1cccc(C2C(C(=O)Nc3ccc(C)cc3C)=C(C)Nc3c(C(=O)Nc4ccccc4)cnn32)c1 (stereo not drawn),inactive
11,CCOc1ccc(CC(=O)NCCS(=O)(=O)N2CCN(c3ccccc3)CC2)cc1,inactive
12,C[C@H]1CN([C@@H](C)CO)C(=O)CCCn2cc(nn2)CO[C@@H]1CN(C)S(=O)(=O)c1ccc(-n2cccn2)cc1,inactive
13,CCCCN(C(=O)/C=C/c1ccco1)c1c(N)n(CC(C)C)c(=O)[nH]c1=O,inactive
14,Cc1cccc(NC(=O)Cc2ccc(Br)cc2)n1,inactive
15,O=c1ccc2cc(S(=O)(=O)Nc3ccccc3F)ccc2o1,inactive
16,O=C(C1=C[C@H](c2ccc(C(F)(F)F)cc2)C[C@H](OCc2ccc(CO)cc2)O1)N1CCN(Cc2ccccc2)CC1,23.1 µM (active)
17,CC(C)C(NS(=O)(=O)c1cccs1)C(=O)Nc1nc(C(C)(C)C)cs1 (stereo not drawn),16.4 µM (active)
18,COc1cc(/C=C/C(=O)O)cc(S(=O)(=O)Nc2ccccc2C(=O)NCCc2ccccc2)c1OC,inactive
19,Cc1ccc2c(c1)N(CC(=O)NCC1CCCO1)C(=O)CO2 (stereo not drawn),inactive
20,Cc1cc(C(=O)NCCc2ccc(Cl)cc2)c(C)o1,inactive
21,CCOC(=O)c1c(NC(=S)Nc2ccccc2C)sc2c1CCC2,inactive
22,COc1cccc(N(CC(=O)Nc2cccc(F)c2)S(C)(=O)=O)c1,inactive
23,COC(=O)c1ccc(CN2C(=O)NC(c3ccccc3)(c3ccccc3)C2=O)o1,inactive
